# D2 PAM-1: Beta-Arrestin HTS for Positive Allosteric Modulators of the Human D2 Dopamine Receptor: Potentiators; DiscoveRx D2 beta-arrestin cells, luminescence, 90 min; 100% = 57 uM dopamine signal; potentiation, % (test concentration not listed); 360,000 compounds, 0.23% hits; in the data active = potentiation above about 50%; inconclusive = mostly about 30% to 49%
# Target sequence (P14416 whole entry, looked up): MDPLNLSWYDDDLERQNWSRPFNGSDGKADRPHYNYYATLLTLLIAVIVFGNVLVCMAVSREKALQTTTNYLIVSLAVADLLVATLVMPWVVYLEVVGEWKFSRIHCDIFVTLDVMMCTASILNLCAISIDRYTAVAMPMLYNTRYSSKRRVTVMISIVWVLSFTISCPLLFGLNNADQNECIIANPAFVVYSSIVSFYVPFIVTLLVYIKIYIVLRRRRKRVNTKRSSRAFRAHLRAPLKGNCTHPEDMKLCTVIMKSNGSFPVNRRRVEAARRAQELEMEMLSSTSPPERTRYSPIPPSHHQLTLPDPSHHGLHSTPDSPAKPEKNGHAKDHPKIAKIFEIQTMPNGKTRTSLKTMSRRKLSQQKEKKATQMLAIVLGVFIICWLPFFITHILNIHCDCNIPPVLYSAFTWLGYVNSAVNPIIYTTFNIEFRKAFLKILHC
#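 PathHunter D2 cells, attached overnight at 37 deg C, received compound in DMSO plus dopamine at EC20 (50 nM final) for 90 min at 37 deg C. Beta-arrestin recruitment was read as luminescence after 1 h with detection reagent at ambient temperature.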
# D2 ag-1: Beta-Arrestin HTS for Positive Allosteric Modulators of the Human D2 Dopamine Receptor: Agonists; DiscoveRx PathHunter D2 beta-arrestin, luminescence, 90 min; 100% = 57 uM dopamine signal; activation, % (test concentration not listed); D(2) dopamine receptor (Homo sapiens), P14416; 360,000 compounds, 0.084% hits; in the data active = activation above about 40%; inconclusive = between about 15% and that limit
#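 Agonist mode: compounds alone added to overnight-plated D2 PathHunter cells for 90 min at 37 C, with 57 uM final dopamine (EC100) defining full response. Beta-arrestin recruitment detected by chemiluminescent reagent, read after 1 h at ambient temperature.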
# D2 PAM-2: HTS Assay for Positive Allosteric Modulators of the Human D2 Dopamine Receptor: Primary Screen for Potentiators; HEK293 T-REx D2, calcium flux, EC20 dopamine potentiation; potentiation, % at 10 µM; 340,000 compounds, 0.34% hits;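 active = potentiation over 3 SD above the plate norm, cut at about 30% in these data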; also: 0% is about no effect
#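 Using a no-wash calcium dye in inducible, force-coupled HEK293 Trex cells expressing D2, we tracked fluorescence each second for 180 s after compound, then for 180 s after EC20 dopamine to detect augmented signalling.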
# D2 ag-2: HTS Assay for Allosteric Agonists of the Human D2 Dopamine Receptor: Primary Screen for Agonists; D(2) dopamine receptor (Homo sapiens), P14416; HEK293 T-REx D2 cells, calcium flux agonist mode; activation, % at 2 µM; 340,000 compounds, 0.53% hits;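 active = activation over 3 SD above normal in the single-dose calcium agonist read, cut at about 30% in these data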; also: 0% is about no effect
#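 HEK293 Trex D2 cells, tetracycline-induced, o/n 30 C 5% CO2; no-wash Ca dye, RT 30–90 min; 10-cycle baseline, 23 nl cpd added, kinetic Ca read 180 s; agonist hits = positive Ca response.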
# D2 antag: HTS Assay for Allosteric Antagonists of the Human D2 Dopamine Receptor: Primary Screen for Antagonists. D(2) dopamine receptor (Homo sapiens), P14416. HEK293 TREx D2 cells, calcium flux, dopamine EC80. inhibition, % at 10 µM. 340,000 compounds, 2% hits. AID 485344, 2010; in the data active = inhibition above about 30%; inactive = below that, where a call was filed; also: 0% is about no effect
#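 Compounds are added to dye-loaded, induced HEK293 T-REx cells coupled to calcium release via D2; after a 3 min kinetic read an EC80 dopamine stimulus is given and fluorescence is recorded for 3 more min.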
# Starred values were filed as active, the others as inactive; u = inconclusive; x = no result given; ! = not active in a repeat. Most compounds without a hit are left out; they make up all but 2.4% or so of the library.
SMILES,D2 PAM-1,D2 ag-1,D2 PAM-2,D2 ag-2,D2 antag
COc1ccccc1C(=O)NCC(=O)N/N=C(\C)Cc1ccccc1,-8.2,-3.0,-1.5,-0.3,30.0*
Fc1ccccc1N1CCN(c2nccn3nc(-c4ccc(Br)cc4)cc23)CC1,x,x,9.3,-1.2,x
CNC(=S)N(CCc1cccc(C)c1)Cc1cc2cc(OC)c(OC)cc2[nH]c1=O,-6.8,-1.8,1.2,0.3,30.3*
Cc1cc2ccccc2n1-c1ccc(C(=O)N2CCCCC2)s1,x,x,-4.6,x,x
O=C(CC1SC(=Nc2ccc(O)cc2)NC1=O)Nc1ccccc1 (stereo not given),2.0,-1.1,10.7,-0.1,-12.0
CCc1ccc(NC(=O)Cn2ncc3c(C)n(Cc4cccc(Cl)c4)c(C)c3c2=O)cc1,x,x,-0.9,x,x
O=Cc1cc(Cl)ccc1OCCN1CCC(Cc2ccccc2)CC1,-14.8,-1.7,-19.0,0.5,50.9*
Cc1ccc(C)c(Cn2nc(-c3cc(C)ccc3C)ccc2=O)c1,-10.3,-0.6,-3.0,1.0,35.3*
N/C(Cc1ccc(Cl)cc1)=N\OC(=O)c1ccccc1,68.2*,u,-5.0,-1.7,14.8
COC(=O)c1ccccc1-c1c2ccc(=N)cc-2oc2cc(N)ccc12,-15.0,-15.6,-19.7,96.6*,76.9*
COc1ccc(OC)c(NC(=O)Cn2c(=O)c3cccn3c3ccccc32)c1,x,x,6.3,-0.3,x
Cc1ccc(/C=C/C(=O)Nc2nccs2)o1,53.4*,8.2,1.4,0.2,11.2
O=C(NC1CCN(Cc2ccccc2)CC1)c1cccc(OC(F)F)c1,-24.4,-3.1,-22.0,0.3,81.0*
CCc1ccc(NC(=O)Cn2c(=O)n(CCCCC(=O)NCCc3ccc(Cl)cc3)c(=O)c3ccccc32)cc1,x,x,-0.8,-0.1,x
CCc1cccc(NC(=O)CN2C(=O)COc3ccc(S(=O)(=O)N4CCC(C)CC4)cc32)c1,x,x,-10.1,x,x
CCOC(=O)c1cccc(NC(=O)c2ccc3snnc3c2)c1,x,x,-9.2,x,x
Cc1ccc(-n2nc(C)c3c(C)c(CCC(=O)NCc4ccccc4Cl)c(C)nc32)cc1,x,x,3.2,x,x
CCOc1ccc2[nH]c(=O)c(CN(CCO)C(c3nnnn3C3CCCCC3)C(C)C)cc2c1 (stereo not given),8.8,2.4,-5.2,0.3,34.8*
Cc1cc(=O)oc2c3c(cc(OCC(=O)N[C@@H](Cc4ccccc4)C(=O)O)c12)OC(C)(C)CC3,27.3,6.5,-2.9,0.7,-3.0
CC(=O)c1ccc(OCC(O)CN2CCN(Cc3ccc4c(c3)OCO4)CC2)cc1 (stereo not given),-6.2,-2.2,3.2,1.7,56.2*!
COc1cc2c(cc1OC)C1C/C(=N\O)C(CC(C)C)CN1CC2 (stereo not given),-40.5,-0.7,-19.9,4.6,59.7*
O=C(NC1CCCCC1)c1ccc2c(c1)OCCO2,2.1,2.1,0.0,-1.1,4.7
CC(=O)Nc1ccc(C(=O)Nc2ccc(S(=O)(=O)N3CCOCC3)cc2)cc1,0.7,4.2,3.0,0.6,-5.8
Cc1ccc(CSc2nnc(CS(=O)Cc3ccc(Cl)cc3Cl)n2C)cc1 (stereo not given),6.8,-0.4,4.6,-0.1,-9.0
O=C(CSc1nc2nccnc2c(=O)n1CCc1c[nH]c2ccccc12)Nc1ccccc1,x,x,6.3,0.3,x
SMILES,D2 PAM-1,D2 ag-1,D2 PAM-2,D2 ag-2,D2 antag
CCOc1ccc(NC(=O)CN(C)C(=O)CC2CCCCC2)cc1OCC,-1.3,3.3,-10.9,0.0,2.7
NS(=O)(=O)c1ccc(NC(=O)/C=C/c2cccc(Cl)c2)cc1,-9.9,6.2,-11.0,0.2,35.2*
COc1ccc(CCNC(=O)c2ccc3nc(-c4ccco4)c(-c4ccco4)nc3c2)cc1OC,60.7*,9.5,10.1,6.0,-5.7
S=C(Nc1cc(Cl)cc(Cl)c1)NC1CCN(Cc2ccccc2)CC1,-26.1,-3.0,-28.1,3.4,72.2*
CCCN(CCC)C(=O)CSc1ncccc1C(=O)O,-16.9,-0.5,-18.8,37.6*,3.5
CCCn1c(-c2cccc([N+](=O)[O-])c2)nc2c1c(=O)[nH]c(=O)n2Cc1ccccc1,-1.5,-4.0,9.9,2.4,-4.9
COc1ccccc1C(=O)N(CCN(C)C)c1nc2cc(C)cc(C)c2s1,-20.2,-1.3,-16.8,0.3,38.1*
COc1ccc(OC)c(C(=O)NC(CC(N)=O)c2ccc(N3CCN(c4ccccc4)CC3)c([N+](=O)[O-])c2)c1 (stereo not given),-12.8,-5.9,6.7,-0.5,-4.1
ONC(=Nc1ccc(Cl)cc1)c1ccc(Cl)cc1,1.1,-0.4,9.3,0.3,-3.4
O=C(Oc1ccc(Cl)cc1)N1CCCCC1,-3.7,-1.6,0.5,-2.3,8.3
COc1cccc(CNC(=O)c2ccc(CN3CC(=O)N4CCCCC4C3=O)cc2)c1 (stereo not given),x,x,1.4,x,x
CCOc1cc(/C=C2\COc3ccccc3C2=O)cc(Br)c1OCC(=O)N(C)C,-5.4,-1.1,-1.0,10.6,44.5*
Cc1cc(C(=O)OCC(=O)NCCc2ccc(S(N)(=O)=O)cc2)c2ccccc2n1,-4.1,-1.6,0.2,0.3,37.6*
CCN1C(=O)c2ccccc2S(=O)(=O)c2ccc(C(=O)NCc3ccccc3)cc21,x,x,7.3,0.6,x
COc1cc(C)ccc1OCCSc1nc2ccc(NC(=O)c3ccco3)cc2s1,x,x,-9.1,-0.5,x
CC(=O)Nc1ccc(NC(=O)C2CCN(S(=O)(=O)c3ccc4c(c3)CCCC(=O)N4)CC2)cc1,x,x,4.2,1.1,x
O=C(CSc1nnc2scc(-c3ccc(Cl)cc3)n12)Nc1ccccc1F,x,x,3.7,-1.1,x
N#Cc1ccccc1CN1C(=O)c2ccccc2Sc2ccc(C(=O)OCc3ccco3)cc21,x,x,5.2,2.1,x
CCOC(=O)c1cnc2c(Cl)cc(Cl)cc2c1Nc1ccccc1OC,x,x,-2.7,0.2,x
O=C(CCn1cccn1)Nc1ccc(Br)cc1F,x,x,-12.8,0.2,x
CCC1(C)Cc2nc3sc(C(=O)O)c(N)c3cc2CO1 (stereo not given),-17.0,-0.5,0.5,1.0,36.7*
Cc1ccc(-c2nn(-c3ccccc3Cl)cc2C(=O)NCC2CCCO2)cc1 (stereo not given),-35.5,-6.5,-2.0,0.0,30.9*
Cc1ccc(NC(=O)C2CCCN(c3nnc(-n4c(C)ccc4C)s3)C2)c(C)c1 (stereo not given),x,x,-1.2,-0.9,x
O=C(CN1CCCC(O)C1)N1c2ccccc2Sc2ccc(C(F)(F)F)cc21 (stereo not given),-0.8,-4.1,-3.7,0.6,1.2
Cc1cccc([N+](=O)[O-])c1NC(=O)COC(=O)c1nc2nccc(C)n2n1,0.2,0.3,5.4,-1.0,52.4*
COCCCNC(=O)c1ccc(CS(=O)(=O)c2ccccc2OC)o1,-3.3,0.1,3.4,-1.3,32.9*

# Screening data: PubChem, National Center for Advancing Translational Sciences (NCATS)
